# Screening results: PubChem, National Center for Advancing Translational Sciences (NCATS)
# Coupling enz = inhibits coupling enzyme system, counter-screen for aldolase hits; coupling enzyme system counterscreen, AmpLite Red fluorescence; activity change, negative = inhibition, % at 58.2 µM, hits read low; 0.67% of 290,000 active; in the data active = activity change below about -30%
#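 Final compound at 57.5 uM, incubated 10 min at RT with coupling enzyme reagent (glyceraldehyde-3-phosphate), then 20 min with substrate and AmpLite Red detection. Fluorescence read at 525/598 nm; tests interference with the coupling assay, not aldolase inhibition.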
# Tau fibril FP = blocks human tau fibril formation measured by polarization | Potency, µM (doses to about 57.7 µM), usual class: inhibitors | P10636 | 0.39% of 280,000 active | K18 P301L tau heparin fibrillization, Alexa594 FP, 6 h; also: nearly all actives have a fitted effect of over 55% in size
# Target sequence (P10636 561-689 P618L limits assumed): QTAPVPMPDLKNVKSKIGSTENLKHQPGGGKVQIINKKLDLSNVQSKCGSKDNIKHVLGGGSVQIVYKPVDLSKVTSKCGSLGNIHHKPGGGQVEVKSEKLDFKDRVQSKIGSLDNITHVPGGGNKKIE
#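 Heparin (20 uM) drove fibril formation of recombinant tau K18 P301L, 15 uM unlabeled with 0.24 uM Alexa 594 label, for 6 hr at 37 C in 100 mM sodium acetate pH 7. Fluorescence polarization (555/632 nm) read 1 hr after 30 uM ThT.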
# Sfp inh = Sfp phosphopantetheinyl transferase inhibition; Potency, µM, actives largely listed as inhibitors; Biochemical Sfp PPTase activity, qHTS; AID 1490; 3.5% of 310,000 active; Q9F4F7;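 also: the enzyme is Sfp with the accession as filed and its product quenches rhodamine fluorescence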
#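 Fluorescence-quenching assay with 15 nM Sfp, 5 uM rhodamine-CoA and 12.5 uM BHQ-2-labelled ybbR peptide in pH 7.6 Hepes/MgCl2 buffer. Enzyme was pre-incubated with compound for 15 min at room temperature. Rate was taken from the 30-min fluorescence change (525/598 nm).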
# Tau ThT inhib = tau fibrillization inhibition (ThT binding) | P10636 | recombinant tau K18 P301L, heparin-induced fibrillization, ThT fluorescence | Potency, µM (titrated, usually from 57.4 µM), hits mostly inhibitors | 2.1% of 270,000 active; also: nearly all actives have a fitted effect of over 55% in size
#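 Aggregation was driven by heparin (20 uM final) acting on recombinant tau […] bearing P301L in 100 mM sodium acetate pH 7; fibrils were detected with Thioflavin T.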
# Tau fluor counter = counter-screen for tau fibril formation inhibitors; Potency, µM (doses to about 57.7 µM); 0.93% of 280,000 active; tau K18 P301L (four-repeat tau fragment) Alexa594 fluorescence, heparin fibrillization; also: nearly all actives have a fitted effect of over 55% in size
#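 Human K18 P301L tau (15 uM unlabeled plus 0.24 uM Alexa 594-labeled, final) in 100 mM sodium acetate pH 7 was mixed with compound and 20 uM heparin and incubated 6 hr at 37 C.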
# A number is an active result; i = inactive; ? = inconclusive; nt = no result shown; ! = repeats disagree; [ ] = another dose, or the depositor's remark. Compounds with a hit are over-represented: about 5.2% of the library has one in this group of screens. Unless noted, calls follow the shape of the dose curve; as a rule, active = well fitted curve in the direction sought with a large enough effect; inconclusive = small, poorly fitted or top-dose-only effect, or another doubt; inactive = no such curve, though single readings can be large; an effect the other way counts as inactive or inconclusive.
SMILES,Coupling enz,Tau fibril FP,Sfp inh,Tau ThT inhib,Tau fluor counter
Nc1cc(-c2ccc(Cl)cc2)nn1S(=O)(=O)c1cccc2nsnc12,i,i,i,?,18µM[quencher]
COc1ccc(/C=C2\CN(Cc3ccccc3)C/C(=C\c3ccc(OC)c(O)c3)C2=O)cc1O,i,nt,i,nt,nt
COc1ccc(N=Nc2c(C)n[nH]c2C)cc1,i,nt,i,nt,nt
O=C(c1ccco1)N(CCC(c1ccccc1)c1ccco1)Cc1ccccc1 (stereo unspecified),i,i,50.1µM,?,i
Cc1ccccc1-c1cc(Nc2ccccc2)ncn1,i,nt,i,nt,nt
CC(=O)/C=C1/C(=O)Nc2ccccc21,i,i,50µM,?,i
COC(=O)[C@@]1(Cc2ccccc2)[C@H]2c3cc(C(=O)N(C)C)n(Cc4ccc(OC)c(OC)c4)c3C[C@H]2CN1C(=O)c1ccccc1,i,i,i,i,i
C=CCc1cccc(/C=N/c2ncccc2O)c1O,-42.8,i,?,?,i
CCOc1cc(CNc2ccccc2SC)ccc1O,i,i,56µM,?,?
O=S(=O)(c1ccccc1)N1N=C(c2ccccc2)CC1c1ccccc1F (stereo unspecified),i,nt,i,nt,nt
CCn1c2ccccc2c2cc(NC(=O)Cc3ccc(S(=O)(=O)N4CCOCC4)s3)ccc21,i,i,i,?,7.94µM[quencher]
N#C/C(=C\c1cc(Cl)c(OCc2ccc(Cl)cc2)c(Cl)c1)C(N)=O,i,i,i,?,i
N#Cc1ccc(-c2ccccc2)nc1SCC(=O)c1cccc(Cl)c1,i,i,i,i,i
O=C(O)C1CCc2sc3[nH]c(=S)n(-c4ccccc4)c(=O)c3c21 (stereo unspecified),i,i,25.1µM,?,i
CC(C)C(=O)NC(=S)/C=C1/N(C)c2ccccc2C1(C)C,i,i,?,?,?
COc1ccccc1N1CCN(c2nc(C)nc3c2oc2ccccc23)CC1,i,i,25µM,?,i
COc1ccc(-c2nc3c(c4c2C[C@H](c2ccccc2)OC4)CN(C(=O)NCc2ccco2)CC3)c(C)c1,i,i[11.6 µM],i,i[11.5 µM],i[11.6 µM]
O=c1cc(N2CCc3ccccc32)[nH]c(=O)n1-c1ccc(Br)cc1,i,?,i,28µM,i
Cc1nn(-c2ccccc2)c(OC(=O)c2cccc(Br)c2)c1S(=O)(=O)c1ccccc1,nt,i,nt,i,i
N#CC1=C(N)SC(N)=C(C#N)C1c1ccc([N+](=O)[O-])cc1,i,i,5µM,20µM,?
Cc1ccc2occ(CC(=O)Nc3ccc(S(N)(=O)=O)cc3)c2c1,nt,i,nt,i,i
COc1cccc(CNC(=O)c2cccc(N3CCCS3(=O)=O)c2)c1,nt,i,nt,i,i
NC(=S)Nc1ccc(Cl)c(Cl)c1,i,i,i,nt,i
COc1ccc(C2=CC(c3ccccc3Cl)n3nc(-c4ccc(C)cc4)nc3N2)cc1 (stereo unspecified),nt,?,nt,i,i
O=C(COc1ccc(Cl)cc1)OCc1csc(Nc2ccccc2)n1,i,i,i,?,14.1µM[quencher]
SMILES,Coupling enz,Tau fibril FP,Sfp inh,Tau ThT inhib,Tau fluor counter
CCOC(=O)N1CCN(c2ccc([N+](=O)[O-])cc2)CC1,i,i,i,3.98µM,i
CSc1nnc(C)c(/C=C/Nc2ccc(F)cc2)n1,i,i,i,?,i
Cc1cc(C)c2cc(CN(Cc3ccc4c(c3)OCO4)Cc3nnnn3Cc3ccco3)c(=O)[nH]c2c1,i,i,14.1µM,i,i
Cc1ccc(Nc2nn3c(=O)c4cc5c(cc4nc3s2)OCO5)cc1Cl,nt,i,nt,?,i
CCNC(=S)N1CCN(Cc2ccc3c(c2)OCO3)CC1,i,i,i,i,i
Cc1ccc(CN2CCC(CNc3ncnc4onc(-c5ccc(F)cc5)c34)CC2)cc1,nt,i,nt,i,i
CN(Cc1ccccc1)S(=O)(=O)c1ccc2[nH]c3c(c2c1)CCCCC3,nt,?,nt,i,3.5µM[quencher]
CCOC(=O)CSc1c(-c2ccccc2)c2cc(Cl)ccc2[nH]c1=O,i,i,i,i,i
CCCCOc1ccccc1C1CC(=O)Nc2ccc3ccccc3c21 (stereo unspecified),nt,i,nt,i,i
Cc1ccc(S(=O)(=O)c2nnn3c2nc(NC2CCCCC2)c2sccc23)cc1C,nt,?,nt,i,?
O=C(NCc1ccc(F)cc1)c1cc(-c2cccs2)on1,i,i,45µM,i,i
COc1cccc(/C=N/NC(=O)c2ccoc2C)c1,i,i,i,i,i
C(=N\Nc1nc(-c2ccccc2)cs1)/c1cccs1,i,i,8.91µM,14.1µM,12.6µM[quencher]
O=C(OCC(=O)N1CCCc2ccccc21)c1cncc(Br)c1,i,i,71µM,?,i
Cc1ccccc1-n1c(=O)cc(N2CCc3ccccc32)[nH]c1=O,i,i,56µM,i,i
Cc1cc(N2CCOCC2)ccc1/C=C1/SC(=O)NC1=O,i,i,i,10µM,i
Cc1cc(C)c(Nc2nn3c(=O)c4cc5c(cc4nc3s2)OCO5)c(C)c1,nt,?,nt,28µM,i
COc1cccc(OCc2nc3ccccc3n2CCOc2ccc(C)cc2)c1,nt,i,nt,?,i
Cc1ccc(NC(=O)Cn2c(=O)n(CCC(=O)NCc3ccccc3Cl)c(=O)c3ccccc32)cc1,nt,?,nt,i,i
CC(C)(C)c1nn(-c2ccccc2)c2[nH]c(=O)c(CNc3ccc4c(c3)OCCO4)cc12,i,i,i,?,?
CCN=C1NN=C(c2cc(C)n(CCc3ccccc3)c2C)CS1,i,i,50µM,?,i
CCOCCCNC(=O)c1cc2c(s1)-c1ccccc1SC2,i,nt,79µM,nt,nt
COc1ccc(NC(=S)Nc2ccc(N)c([N+](=O)[O-])c2)cc1,i,i,?,15.8µM,?
CCc1n[nH]c(=S)n1/N=C/c1cc(Br)c(O)c(OC)c1,i,i,79µM,i,i
CC(NC(=O)c1ccc2c(c1)CCN2S(=O)(=O)c1ccccc1)c1ccccc1 (stereo unspecified),nt,i,nt,i,i
